This passage reports IC50 results from PubChem BioAssay AID2501 (Southern Research Specialized Biocontainment Screening …, 2010).

Screen size: about 2,200 compounds; about 1,200 (55%) were called active. No cut-off is given here; in the data, nearly all actives have IC50 up to about 92 µM. The set was probably picked from earlier hits. Some of the results follow.

What is called IC50 is the concentration needed to halve the response being measured.

The nature of this assay: counter assay for TAg ATPase ADP read-out – biochemical, ADP-Hunter, fluorescence, counter-screen (AID 2501).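 Note: purified T antigen ATPase.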 The conditions noted are these: series mostly up to 100 µM. A general note: Counterscreens check selectivity or assay interference.
On to `C=CCN1C(=O)/C(=C\C(C)=C\c2ccccc2)SC1=S`, for which the IC50 result is “inactive”.

For `CC1=C(C(=O)OCC(C)C)C(c2cccs2)NC(=S)N1` (stereo not given), the IC50 result is “inactive”.

As for `C[c-]1[c-](C)[c-](C)[c-](C)[c-]1C.[Fe].c1cc2nccc(N3CCCC3)[c-]2c1` (stereo not given), the half-maximal inhibitory concentration (IC50) is 5.8 µM (active).

`N#C/C(=C\c1ccc(N2CCOCC2)o1)C(=O)Nc1ccc(O)cc1`: the IC50 was 1.66 µM (active).

Take `COc1cc(C=C2C(=O)c3ccccc3C2=O)ccc1O`: the IC50 was 4.42 µM (active).

As for `CC(C)Nc1nc(Cl)nc(Nc2ccccc2)n1`, the IC50 result was “inactive”.

In the case of `CCn1c(SCC(=O)c2ccc(O)c(O)c2)nnc1-c1ccc(C)cc1`, the IC50 is 6.52 µM (active).

As to `Cc1ccc(-n2sc3ccccc3c2=O)cc1S(=O)(=O)N1CCCCC1`, the IC50 was 24.1 µM (active).

For `COc1ccc(CCN(C)Cc2nc(Cc3ccc(OC)c(OC)c3)no2)cc1OC`, the IC50 entry is “inactive”.

Turning to `CC(=O)Nc1sc(N/N=C\c2ccco2)nc1-c1cccs1`, the IC50 was 74 µM (active).

As for `N#C/C(=C/c1ccc(O)c(O)c1)c1nc2ccccc2[nH]1`, the IC50 was 5.71 µM (active).

On to `Cc1ccc(C(=O)N(Cc2ccc3c(c2)OCO3)Cc2nc3ccccc3c(=O)[nH]2)cc1`, for which the IC50 entry is “inactive”.

Take `CC(=O)Nc1cccc(NC(=O)COc2ccc3c(c2)OCO3)c1`: the IC50 result is “inactive”.

On to `CCCCN1C(=O)/C(=C(/C#N)C(N)=O)c2ccccc21`, for which the IC50 entry was “inactive”.

Regarding `Cc1nn(-c2cccc(Cl)c2)c2nc(-c3ccco3)cc(C(=O)O)c12`, the IC50 entry was “inactive”.

As to `ClC(Cl)(c1nnnn1-c1ccccc1)c1nnnn1-c1ccccc1`, the IC50 entry is “inactive”.

On to `CNC(=S)N1CCN(c2ccc(OC)cc2)CC1`, for which the IC50 was 8.87 µM (active).

For `C/C(Cl)=C\Cn1c(N2CCCC2)nc2c1c(=O)[nH]c(=O)n2C`, the IC50 result is “inactive”.

Consider `COc1cc(/C=C2\N=C3CCCCCN3C2=O)ccc1O`, for which the IC50 is 3.83 µM (active).

`Cc1sc2nc(CSCC(=O)N(C)CC(=O)Nc3ccc(F)cc3)[nH]c(=O)c2c1C`: the IC50 result was “inactive”.

For the molecule `O=C(OCCCN1CCOCC1)c1ccc(O)c(O)c1`, the IC50 was 9.99 µM (active).

For the molecule `CN(C)c1ccc(NC(=O)COC(=O)Cn2nnc3ccccc32)cc1`, the IC50 is 4.51 µM (active).

With `N=C1/C(=C/c2ccc(Br)o2)C(=O)N=C2SC(CC(=O)N3CCCC3)=NN12`, the IC50 entry is “inactive”.

In the case of `N#CC(C#N)=C1C=CC=CN1/C(=C\c1ccco1)C(=O)c1ccc(Br)cc1`, the IC50 result was “inactive”.

With `C=CC(=O)Oc1ccc(N2Cc3ccccc3C2=O)cc1`, the IC50 is 8.19 µM (active).

Regarding `O=c1c2ccccc2sn1-c1nccs1`, the IC50 was 14.1 µM (active).

Take `Cc1onc(-c2c(F)cccc2Cl)c1C(=O)OCC(=O)NC(c1ccccc1)c1ccccc1`: the IC50 entry is “inactive”.

As for `COc1ccc(/C=C(/C#N)C(=O)Nc2ccc(O)cc2)cc1C(=O)O`, the IC50 was 2.62 µM (active).

On to `CC1=C(C#N)C(=O)NC(=O)/C1=C/c1ccc(-c2ccc(S(N)(=O)=O)cc2)o1`, for which the IC50 result was “inactive”.

Regarding `COc1cccc(/C=N/N2CCN(c3ccncc3S(=O)(=O)N3CCCCC3)CC2)c1`, the IC50 entry was “inactive”.

For `Oc1ccc(/C=C/c2cc(O)cc(O)c2)cc1`, the IC50 is 11.3 µM (active).

In the case of `C/C(=N\NC(=O)Cn1cc([N+](=O)[O-])cn1)c1ccc(O)cc1`, the IC50 was 10.7 µM (active).

Take `Cc1cccc(/C(N)=N/OC(=O)N2c3ccccc3Sc3ccccc32)c1`: the IC50 was 79.6 µM (active).

Regarding `COc1ccc(S(=O)(=O)N2CCC(NC(=O)c3ccccc3)CC2)cc1`, the IC50 entry was “inactive”.

On to `O=C(Cn1sc2ccccc2c1=O)NC12CC3CC(CC(C3)C1)C2`, for which the IC50 result was “inactive”.

For `COc1cc(/C=C/C(=O)OCC(=O)Nc2ccc(S(N)(=O)=O)cc2)ccc1O`, the IC50 was 12.2 µM (active).

For `Cc1ccc(C)c(S(=O)(=O)Nc2ccc(O)cc2)c1`, the IC50 is 6.11 µM (active).

Take `Oc1ccc(/C=N/Nc2ncnc3c2ncn3Cc2ccccc2)cc1O`: the IC50 was 10.1 µM (active).

In the case of `Cc1cccc(C)c1NCC(=O)N1CCN(Cc2ccccc2)CC1`, the IC50 result is “inactive”.

On to `O=C(CN1C(=O)/C(=C\c2ccco2)SC1=S)Nc1ccc(O)cc1C(=O)O`, for which the IC50 result was “inactive”.
